This note sets out measurements from PubChem BioAssay.

Experiment [1] in a line: inhibitors of TNFa-induced NFkB p65 translocation, primary screen, imaging, HUVEC, MLSMR starter and 10KST1 sets (AID 438;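 active means inhibition above 20% together with a positive visual image hit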;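 further: compound added about 3h40 before a 20 min TNFalpha stimulation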;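 on inhibition: signal is the nuclear over cytoplasmic p65 intensity ratio per well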). The following applies: HUVEC TNFa-induced p65 nuclear translocation; cell count: measured here: nuclei count (cytotoxicity indicator), at 2.08 µM unless noted; inhibition: at 2 µM, stronger effect = higher value unless noted.
Experiment [2] is described as follows: reduction of polyQ htt aggregates in cells – imaging, exon1htt(103Q)mCFP cells, high-content imaging, primary screen (AID 483;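 active means visual image review flags a hit and inhibition of aggregation exceeds 20%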;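 further: compound exposure lasted 3 days before fixation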;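 on nuclei count: percent of the per-plate median nuclei count of sample wells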). The following applies: exon1htt(103Q)mCFP cell line, aggregate imaging, at 2 µM; inhibition of aggregation: stronger effect = higher value; nuclei count: measured here: cell count, toxicity.
Experiment [3] in a line: endothelial E-selectin expression blockers – imaging, HUVEC, immunofluorescence, MLSMR starter and 10KST1 sets, primary screen (AID 487;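 active means visually confirmed hit in the image check and inhibition above 20%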;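 on inhibition: signal is fraction of cell area covered by stained E-selectin grains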;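 on nuclei count: 100% = median nuclei count of all wells on the same plate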). The conditions noted are these: HUVEC TNFalpha-induced E-selectin immunofluorescence imaging, at 2 µM; inhibition: stronger effect = higher value; nuclei count: measured here: cell number, toxicity.
Experiment [4] in a line: Primary imaging screen for DUSP6 inhibitors that restore phospho-Erk in transfected HeLa cells, chemical complementation (AID 609;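 active means compounds giving at least 50% inhibition in the cell-based MKP-3 phosphatase rescue imaging test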;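 on inhibition: phospho-Erk level distribution per well compared with pooled transfected vehicle control wells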). The conditions noted are these: HeLa MKP-3 transfected, phospho-Erk imaging KS statistic, at 10 µM.
In experiment [5] the target is Dual specificity protein phosphatase 6 (Homo sapiens) (UniProt Q16828). Described as above. The conditions noted are these: HeLa MKP-3 transfected, phospho-Erk imaging KS statistic, at 10 µM, stronger effect = higher value.
The target of experiment [6] is Voltage-gated potassium channel subunit beta-2 (Rattus norvegicus) (UniProt P62483). In words: inhibitors of rat Kvbeta2 reductase activity – biochemical, NADPH fluorescence, primary screen (AID 622;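 active means fluorescence slope higher than the sample average by over 3 SD, cut at about -0.22 in these data, passing the limit was not always enough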;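 further: slope of raw intensity against log time taken from 70 to 1610 s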). The following applies: recombinant KvBeta, 4-cyanobenzaldehyde reduction, at 10 µM, stronger effect = higher value.
Experiment [7] has the same target. Put plainly: enhancers of rat Kvbeta2 NADPH turnover – biochemical, NADPH fluorescence, primary screen (AID 623;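 active means NADPH fluorescence slope more negative than the mean of all samples by about 3 SD, 99.7% confidence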;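 further: fluorescence intensity change per second fitted from 20 to 320 s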). The conditions noted are these: Recombinant KvBeta, NADPH fluorescence decrease slope, 10 min; at 10 µM; stronger effect = lower value.
Experiment [8] deals with Alpha-2C adrenergic receptor (Homo sapiens) (UniProt P18825). Put plainly: compounds altering alpha2C-coupled GIRK flux – cell-based, HEK293 alpha2C/GIRK1/2, thallium flux, primary screen (AID 624;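 active means fluorescence slope after compound addition differing from the mean of all screened samples at 99.7% confidence, in either direction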;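 further: slope of fluorescence ratio to pre-addition baseline per second over 15 to 24 s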). The conditions noted are these: thallium flux BTC fluorescence, at 10 µM, actives lie on both sides.
Experiment [9] is described as follows: inhibitors of larval lipid processing in zebrafish, primary screen, whole organism, PED6 fluorescence, gall bladder and intestine (AID 686;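 active means a full or partial loss of lipid-probe fluorescence in the fish gall bladder, intestine or both, judged by eye; inactive means no fluorescence loss, or compound toxic to the fish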;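 further: larvae 5 to 7 days old with five fish per well; signal comes from phospholipase A2 cleavage of quenched PED6 carried via bile; overnight exposure to compound and PED6 before scoring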). The conditions noted are these: Zebrafish larvae PED6 lipid processing, fluorescence scoring.
Experiment [10] can be described thus: loss of swimming-algae plug formation – whole organism, Chlamydomonas reinhardtii, WT vs cilia-less mutant, absorbance, 96-well, primary screen (AID 463189).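 Further: 0% = wild type cc124 cells in DMSO and 100% = ciliumless bld1 mutant cells.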 The following applies: Chlamydomonas reinhardtii gravitaxis, OD600 absorbance, 2 days; at 10 µM; stronger effect = higher value.
Experiment [11] in a line: blockers of RIG-like receptor reporter activation – cell-based, Sendai virus stimulus, luciferase, 10K MLSCN set, TLR/RLR signaling modifier project, primary screen (AID 602276;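 active means inhibition at or above 50% at 10 µM; inactive means inhibition below 50%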;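 further: firefly luciferase from ISG56 promoter only with Renilla not read in this screen; 0% = Sendai virus plus DMSO and 100% = medium plus DMSO without virus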). The following applies: HEK293 RL24 IRF3 luciferase reporter, at 10 µM, stronger effect = higher value. For orientation: A reporter such as luciferase makes a cellular process visible.
Experiment [12] can be described thus: TLR3 IRF3 reporter activation blockers – cell-based, poly I:C stimulus, luciferase, 10K MLSCN set, primary screen (AID 602277;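 active means inhibition of the reporter signal at or above 50%; inactive means inhibition below 50%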). The conditions noted are these: HEK293-TLR3 RL24 IRF3 luciferase reporter, at 10 µM, stronger effect = higher value.
Experiment [13] addresses Muscarinic acetylcholine receptor M4 (Homo sapiens) (UniProt P08173). In words: M4-linked GIRK flux change, two-sided – cell-based, HEK293 M4/GIRK, thallium flux, BTC-AM, M4 allosteric agonist project, primary screen (AID 625;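 active means fluorescence slope after compound addition differing from the mean of all tested samples at 99.7% confidence, mostly higher but some lower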;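 further: thallium influx through GIRK channels coupled to M4 in HEK293 cells with BTC-AM dye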). The following applies: at 10 µM, actives lie on both sides.
[14] abbreviates: measured here: cell density z-score.
The mark [15] stands for this setting: measured here: nuclear c-Myc green intensity z-score.
[16] abbreviates: measured here: nuclear pErk red intensity z-score, stronger effect = higher value.

“And” between values parts separate entries of the source, which are not always exact repeats. Equal entries are not always repeated. The source made the active and inactive calls.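 How the source made its calls, unless noted: active means inhibition at or above 50% relative to wild type and mutant plate controls; inactive means inhibition below 50%.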

Chain of Alpha-2C adrenergic receptor (Homo sapiens) (P18825 whole entry, looked up): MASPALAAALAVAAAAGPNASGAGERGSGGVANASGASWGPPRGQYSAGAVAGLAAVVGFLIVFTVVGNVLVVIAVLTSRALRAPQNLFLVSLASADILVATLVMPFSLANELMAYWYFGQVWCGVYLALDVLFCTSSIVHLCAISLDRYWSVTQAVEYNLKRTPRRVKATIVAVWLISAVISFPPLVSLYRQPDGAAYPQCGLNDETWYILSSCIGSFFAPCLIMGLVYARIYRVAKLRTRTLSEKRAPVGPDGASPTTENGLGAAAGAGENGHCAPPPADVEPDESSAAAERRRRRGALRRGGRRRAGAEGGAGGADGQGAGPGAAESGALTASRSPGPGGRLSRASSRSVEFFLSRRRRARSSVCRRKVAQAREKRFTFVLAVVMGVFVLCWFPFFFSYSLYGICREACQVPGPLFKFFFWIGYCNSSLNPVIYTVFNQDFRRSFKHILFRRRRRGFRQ
Chain of Dual specificity protein phosphatase 6 (Homo sapiens) (Q16828 whole entry, looked up): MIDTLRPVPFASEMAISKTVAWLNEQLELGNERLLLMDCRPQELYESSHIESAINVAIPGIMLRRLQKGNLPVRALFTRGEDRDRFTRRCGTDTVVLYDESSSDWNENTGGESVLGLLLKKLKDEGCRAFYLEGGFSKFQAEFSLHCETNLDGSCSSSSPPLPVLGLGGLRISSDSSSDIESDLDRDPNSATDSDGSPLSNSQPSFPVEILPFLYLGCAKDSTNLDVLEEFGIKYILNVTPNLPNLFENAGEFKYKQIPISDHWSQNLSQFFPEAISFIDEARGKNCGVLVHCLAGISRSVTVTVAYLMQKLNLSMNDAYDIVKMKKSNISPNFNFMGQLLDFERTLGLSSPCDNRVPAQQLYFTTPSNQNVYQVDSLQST
Chain of Voltage-gated potassium channel subunit beta-2 (Rattus norvegicus) (P62483 whole entry, looked up): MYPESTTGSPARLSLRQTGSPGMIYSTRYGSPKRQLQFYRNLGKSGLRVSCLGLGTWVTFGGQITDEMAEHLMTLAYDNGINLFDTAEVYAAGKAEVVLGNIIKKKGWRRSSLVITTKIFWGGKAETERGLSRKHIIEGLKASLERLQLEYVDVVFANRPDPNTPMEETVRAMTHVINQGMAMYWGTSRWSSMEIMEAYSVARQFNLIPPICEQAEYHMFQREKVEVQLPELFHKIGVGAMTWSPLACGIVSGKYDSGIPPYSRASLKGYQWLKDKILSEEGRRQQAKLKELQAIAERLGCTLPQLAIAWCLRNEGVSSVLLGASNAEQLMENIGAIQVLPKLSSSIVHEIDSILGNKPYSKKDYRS
Chain of Muscarinic acetylcholine receptor M4 (Homo sapiens) (P08173 whole entry, looked up): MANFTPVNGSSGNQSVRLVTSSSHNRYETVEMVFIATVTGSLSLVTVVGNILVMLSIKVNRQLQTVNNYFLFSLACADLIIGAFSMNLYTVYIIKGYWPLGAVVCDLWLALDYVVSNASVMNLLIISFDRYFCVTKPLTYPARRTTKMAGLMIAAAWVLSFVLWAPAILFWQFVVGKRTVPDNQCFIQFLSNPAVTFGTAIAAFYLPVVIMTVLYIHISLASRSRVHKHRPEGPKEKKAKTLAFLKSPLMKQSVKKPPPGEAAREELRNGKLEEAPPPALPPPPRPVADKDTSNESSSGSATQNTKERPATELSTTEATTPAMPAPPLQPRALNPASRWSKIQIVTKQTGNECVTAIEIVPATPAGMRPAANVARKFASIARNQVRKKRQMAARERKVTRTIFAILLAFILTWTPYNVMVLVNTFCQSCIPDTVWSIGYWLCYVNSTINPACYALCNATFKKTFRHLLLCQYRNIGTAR

As a reminder, the inhibition is the relative decrease from the control value, in per cent. `CC(C)(C)OC(=O)c1c(N)n(Cc2ccco2)c2nc3ccccc3nc12` returned a cell count in [1] of 394. Also, the inhibition was -12.8% (inactive) in experiment [1]; -57.4% (inactive) in experiment [3]; 13.4% (inactive) in experiment [5]; 19.2% (inactive) in experiment [10]; 6.73% (inactive) in [11]; -1.48% (inactive) in [12]. The inhibition of aggregation in experiment [2] is -3.4% (inactive). In addition, the results for the nuclei count in experiment [2] and in experiment [3] were 81% and 127%, respectively. Besides, the z-score in [4] (setting [14]) was 0.353; in [4] (setting [15]), -0.801; in [4] (setting [16]), -1.16. Further, the fluorescence slope in experiment [6] is -0.293 (inactive). Also, the NADPH fluorescence slope in experiment [7] is 5.9e-05 (inactive). In experiment [8], the slope is 0.00636 (inactive). Besides, in experiment [9], the result was inactive.

In [1], `O=c1[nH]c(=O)n(-c2cccc3ccccc23)c(O)c1C=NCCCn1ccnc1` came in with a cell count of 430. In addition, the inhibition in [1] was 2.6% (inactive); in [3], -19% (inactive); in experiment [5] it was -5.95% (inactive); in [10] it was -5.53% (inactive); in experiment [11] it was 19% (inactive); in [12] it was 17.8% (inactive). Besides, the inhibition of aggregation in [2] is -2.6% (inactive). Further, the figures for the nuclei count in experiment [2] and in experiment [3] were 113% and 71.8%, respectively. In addition, the z-score was 0.0574 in experiment [4] (setting [14]), -0.666 in experiment [4] (setting [15]) and -0.681 in experiment [4] (setting [16]). In addition, the results for the fluorescence slope in experiment [6] and in experiment [13] were -0.411 (inactive) and 0.00656 (inactive), respectively. In experiment [7], the NADPH fluorescence slope was -2.1e-05 (inactive). Also, in experiment [8], the slope was 0.00458 (inactive). For the same compound, the call in [9] was inactive.

`CC(=O)[C@@]1(O)CC[C@H]2[C@@H]3CC=C4C[C@@H](O)CC[C@]4(C)[C@H]3CC[C@@]21C` registered a cell count in experiment [1] of 618. The inhibition in experiment [1] is -10.4% (inactive); in experiment [3] it was -57.3% (inactive); in [5] it was 7.39% (inactive); in [10], -4.89% (inactive); in [11], 9% (inactive); in experiment [12] it was 26.8% (inactive). The inhibition of aggregation in experiment [2] is 4% (inactive). For the same compound, the values for the nuclei count in experiment [2] and in [3] were 99.3% and 129%, respectively. Moreover, the z-score in experiment [4] (setting [14]) was -0.0512; in experiment [4] (setting [15]), -0.687; in experiment [4] (setting [16]), -0.36. In addition, in experiment [6], the fluorescence slope is -0.451 (inactive). For the same compound, the NADPH fluorescence slope in [7] is -5.3e-05 (inactive). Moreover, in experiment [8], the slope was 0.00537 (inactive). In addition, in experiment [9], the outcome was inactive.

On to `CC(C)N(CCC(C(N)=O)(c1ccccc1)c1ccccn1)C(C)C` (stereo not drawn), for which the cell count in experiment [1] was found to be 539. Besides, the inhibition in [1] is -8.5% (inactive); in experiment [3] it was -22.4% (inactive); in [5] it was 9.37% (inactive); in experiment [10], 1.35% (inactive) and 4.32% (inactive) and 26.6% (inactive); in [11], 6.44% (inactive); in [12] it was 34% (inactive). The inhibition of aggregation in experiment [2] was -2.7% (inactive). The values for the nuclei count in experiment [2] and in experiment [3] were 104% and 106%, respectively. Moreover, the z-score is -0.772 in experiment [4] (setting [14]), 0.954 in experiment [4] (setting [15]) and 0.768 in experiment [4] (setting [16]). The fluorescence slope in experiment [6] is -0.515 (inactive). Moreover, in experiment [7], the NADPH fluorescence slope was -7.6e-05 (inactive). Moreover, in experiment [8], the slope was 0.00456 (inactive). Moreover, in experiment [9], the compound was called inactive.

`CCC(COC(=O)c1cc(OC)c(OC)c(OC)c1)(c1ccccc1)N(C)C` (stereo not drawn): the cell count in experiment [1] turned out to be 445. The inhibition in experiment [1] was -6.3% (inactive); in experiment [3], -6.1% (inactive); in experiment [5], 3.45% (inactive); in experiment [10], -3.48% (inactive); in [11], 1.96% (inactive); in [12] it was 35% (inactive). Moreover, the inhibition of aggregation in experiment [2] is 12.7% (inactive). The nuclei count in experiment [2] and in experiment [3] was 92.2% each time. In addition, the z-score in [4] (setting [14]) was -0.162; in [4] (setting [15]) it was 0.437; in [4] (setting [16]), -0.404. In addition, the fluorescence slope in experiment [6] was -0.498 (inactive). Also, the NADPH fluorescence slope in [7] is -7.2e-05 (inactive). Moreover, in experiment [8], the slope is 0.00446 (inactive). Besides, the result in [9] was inactive.

In experiment [1], `Cc1ccc2c(c1)[C@@H]1CN(C)CC[C@@H]1N2C(=O)Nc1cccc(C(F)(F)F)c1` yielded a cell count of 378. Also, the inhibition in [1] was -9.8% (inactive); in [3], -93.8% (inactive); in experiment [5], -4.78% (inactive); in [10], 4.34% (inactive); in experiment [11], 20.1% (inactive); in experiment [12], 23.5% (inactive). In addition, in [2], the inhibition of aggregation is -11.2% (inactive). Further, the nuclei count in [2] worked out at 94.1%; in [3], 95.7%. Also, the z-score in experiment [4] (setting [14]) turned out to be 1.48; in experiment [4] (setting [15]), 0.568; in [4] (setting [16]), 0.647. Further, the fluorescence slope in [6] is -0.508 (inactive). Moreover, the NADPH fluorescence slope in experiment [7] is -0.000528 (active). Further, in experiment [8], the slope is 0.0079 (inactive).

In turn, `Clc1ccc(CSC(Cn2ccnc2)c2ccc(Cl)cc2Cl)cc1` (stereo not drawn) registered a cell count in [1] of 639. Further, the inhibition in experiment [1] is 3.8% [at 2 µM, stronger effect = higher value, 0% TNFa-plus-vehicle, 100% no-TNFa wells] (inactive); in experiment [3], -57.9% (inactive); in experiment [5], 10.2% [cells stimulated with TPA for 15 min] (inactive); in [10] it was 31.3% (inactive); in experiment [11] it was 13.2% (inactive); in experiment [12], 7.53% (inactive). In addition, the inhibition of aggregation in experiment [2] is -3.9% (inactive). The nuclei count in experiment [2] was determined as 108%; in experiment [3] it was 120%. Also, the z-score in experiment [4] (measured here: cell density z-score, cells stimulated with TPA for 15 min) is 0.528; in experiment [4] (measured here: nuclear c-Myc green intensity z-score, cells stimulated with TPA for 15 min), 0.633; in experiment [4] (measured here: nuclear pErk red intensity z-score, stronger effect = higher value, cells stimulated with TPA for 15 min), 0.478. Moreover, in experiment [6], the fluorescence slope is -0.531 (inactive). Moreover, the NADPH fluorescence slope in [7] is -3.2e-05 (inactive). Further, the slope in experiment [8] was 0.0071 (inactive). Further, the outcome in experiment [9] is “inactive; toxic [screened at 20 µM (by protocol)]”.

In [1], `CN1CCN(C(=O)OC2c3nccnc3C(=O)N2c2ccc(Cl)cn2)CC1` (stereo not drawn) registered a cell count of 563. Moreover, the inhibition in experiment [1] was -7.6% (inactive); in experiment [3], -132% (inactive); in [5], 3.45% (inactive); in experiment [10] it was 4.29% (inactive) and -9.06% (inactive); in experiment [11], 15.5% (inactive); in experiment [12] it was 43.6% (inactive). In addition, in [2], the inhibition of aggregation was -7% (inactive). Besides, the nuclei count amounted to 109% in experiment [2] and 114% in experiment [3]. For the same compound, the z-score was -0.576 in experiment [4] (setting [14]), -1.54 in experiment [4] (setting [15]) and 0.116 in experiment [4] (setting [16]). Also, the fluorescence slope in [6] is -0.501 (inactive). Besides, the NADPH fluorescence slope in [7] was -7.3e-05 (inactive). The slope in experiment [8] is 0.00689 (inactive). Moreover, the compound was classed as inactive in experiment [9].

For `CC[C@@H](CO)NC(=O)[C@@H]1C=C2c3cccc4c3c(cn4C)C[C@H]2N(C)C1`, in experiment [1], the cell count was 540. In addition, the inhibition was -4.2% (inactive) in [1]; -32.5% (inactive) in experiment [3]; 5.79% (inactive) in experiment [5]; 5.16% (inactive) and -19.2% (inactive) in [10]; 18% (inactive) in experiment [11]; 38% (inactive) in [12]. In addition, the inhibition of aggregation in experiment [2] was -7.9% (inactive). Also, the nuclei count in [2] amounted to 89.4%; in [3], 113%. Further, the z-score was 0.785 in experiment [4] (setting [14]), -0.624 in experiment [4] (setting [15]) and -1.05 in experiment [4] (setting [16]). In experiment [6], the fluorescence slope is -0.107 (active). Also, the NADPH fluorescence slope in experiment [7] was -2e-06 (inactive). Besides, the slope in experiment [8] was 0.0047 (inactive). In addition, in experiment [9], the outcome was inactive.
